From PubChem BioAssay (NCI)
This is part of a sample that, as a whole, favours compounds with a hit. Of some 79,000 tested, about 15% had one in any assay. Rule as the data show it: active = growth inhibition above about 70%; inactive = the rest.

What was measured:
[1] = NCI Yeast Anticancer Drug Screen. Data for the rad50 strain (AID 155);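 also: 0% = growth of vehicle-only cultures of the same strain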; conditions: S. cerevisiae rad50 strain growth inhibition; at 50.0 µM; active compounds read high
Procedure, shortened: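 Compounds were tested on a yeast strain with an engineered DNA damage repair alteration; the reported value is growth inhibition normalised to vehicle treatment.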

[2] = NCI Yeast Anticancer Drug Screen. Data for the mec2-1 strain (AID 157); conditions: S. cerevisiae mec2-1 strain, at 50.0 µM, active compounds read high
Procedure, shortened: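 Readout is yeast growth inhibition, normalised to vehicle-treated controls, in the mec2-1 strain exposed to compound.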

[3] = NCI Yeast Anticancer Drug Screen. Data for the sgs1 mgt1 strain (AID 161);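 also: 0% = growth of cultures given vehicle only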; conditions: S. cerevisiae sgs1 mgt1 strain, at 50.0 µM, active compounds read high
Procedure, shortened: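 Yeast cells carrying a defined DNA-repair defect were exposed to test compounds. Growth inhibition was measured relative to vehicle-treated controls.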

[4] = NCI Yeast Anticancer Drug Screen. Data for the cln2 rad14 strain (AID 165);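 also: 0% = growth equal to vehicle treated cultures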; conditions: S. cerevisiae cln2 rad14 strain, at 50.0 µM, active compounds read high
Procedure, shortened: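 Relative to vehicle controls, growth inhibition of compound-treated cln2 rad14 yeast was recorded.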

[5] = NCI Yeast Anticancer Drug Screen. Data for the bub3 strain (AID 167); conditions: S. cerevisiae bub3 mutant strain, at 50.0 µM, active compounds read high
Procedure, shortened: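 Growth of a checkpoint-deficient yeast mutant is measured after compound exposure. Values represent inhibition relative to vehicle.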

[6] = NCI Yeast Anticancer Drug Screen. Data for the mlh1 rad18 strain (AID 175); conditions: S. cerevisiae mlh1 rad18 strain growth inhibition; at 50.0 µM; active compounds read high
Procedure, shortened: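 Test agents were incubated with a yeast strain of defined genotype (DNA damage repair defect). Inhibition of growth was derived by comparison with vehicle-exposed cultures.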

Measured: growth inhibition

Nc1nc2c(C(=O)NCc3cccs3)nnn2c2cccc(Cl)c12
inactive: [1] -6.25% | [2] -1.45% | [3] -5.35% | [4] 4.2% | [5] -20.3% | [6] 7.05%

O=C(/C=C/c1ccccc1)NC(=S)Nc1ccccc1F
inactive: [1] 12.1% | [2] -3.1% | [3] -23.9% | [4] -12.4% | [5] 29.7% | [6] 20.6%

O=C1CCCc2ccccc21
inactive: [1] -2.35% | [2] -11.3% | [3] -29.9% | [4] -30.3% | [5] -14% | [6] 1%

CC(C)(CN)C(=O)O
inactive: [1] -3.2% | [2] -6.95% | [3] -11.6% | [4] -17.1% | [5] -0.3% | [6] 9.75%

Cc1ccc(S(=O)(=O)c2cc3ccccc3oc2=O)cc1
inactive: [1] -1.25% | [2] 1% | [3] -8.2% | [4] -40% | [5] -11.2% | [6] -9.65%

O=C1C2C3CCC(C3)C2C(=O)N1CCO (stereo unspecified)
inactive: [1] 3.35% | [2] 6% | [3] 7.15% | [4] 4.85% | [5] 17.9% | [6] -2.45%

C1CC2CC1CC2C1CO1 (stereo unspecified)
inactive: [1] 3.45% | [2] -6.15% | [3] 4.85% | [4] 0.75% | [5] 0.5% | [6] 4.7%

CC(C)N1CN(C(C(=O)N[C@@H]2C(=O)N3C2SC(C)(C)C3C(=O)O)c2ccccc2)CSC1=S (stereo partly specified)
inactive: [1] 48.8% | [2] -15.4% | [3] 3.85% | [4] -7.95% | [5] -9.85% | [6] -11.2%

Cn1c[n+](C)c([S-])n1
inactive: [1] -13.2% | [2] 2.6% | [3] -12.1% | [4] -8.45% | [5] 3% | [6] -5.25%

CCCC(=O)C(O)CCC (stereo unspecified)
inactive: [1] -20.5% | [2] -16.7% | [3] -2.6% | [4] -47.9% | [5] 1.65% | [6] -26.1%

Cc1c2c(n3c(nc4ccccc43)c1C#N)SCC2
inactive: [1] -51.3% | [2] -49.3% | [3] -44.5% | [4] -8.5% | [5] -22% | [6] -17.5%

Cc1[nH]c(=O)c(C#N)c(C)c1[N+](=O)[O-]
inactive: [1] -0.05% | [2] 20.3% | [3] 3.95% | [4] -35.7% | [5] 10.6% | [6] 1.9%

CC(C)NC(=O)OCc1cn2c(c1COC(=O)NC(C)C)CCC2
inactive: [1] 20.4% | [2] 12.8% | [3] 36% | [4] 22.4% | [5] 14.2% | [6] 35%

CCC(O)C1CCCCC1O (stereo unspecified)
inactive: [1] -8.95% | [2] 8.35% | [3] -3.8% | [4] 15.7% | [5] 15.2% | [6] 2.45%

NS(=O)(=O)c1cc(Br)ccc1Br
inactive: [1] 8.2% | [2] 12.9% | [3] -0.35% | [4] 39.6% | [5] 17.6% | [6] -7.65%

S=C(Nc1ccccc1)N1CCN(c2ccccc2Cl)CC1
inactive: [1] 10.7% | [2] -1.65% | [3] 8.25% | [4] -33.9% | [5] -2.15% | [6] 13.1%

CC(=O)Nc1ccc2c(=O)cc[nH]c2n1
inactive: [1] 13.7% | [2] 2.9% | [3] 2.4% | [4] 1.9% | [5] -2.95% | [6] 31.2%

CCOC(=O)Cc1nc2ncncc2[nH]c1=O
inactive: [1] 3.25% | [2] 12.2% | [3] -1.8% | [4] 15.3% | [5] 2.35% | [6] -7.85%

COc1cc(OC)c(NC(=O)C(Cl)(Cl)Cl)cc1Cl
inactive: [1] 4% | [2] 42% | [3] 5.9% | [4] -17.4% | [5] 30.9% | [6] 27.4%

O=P(O)(O)c1ccccc1Oc1ccccc1
inactive: [1] 7.8% | [2] 7.55% | [3] 26.3% | [4] 29.1% | [5] 8.05% | [6] 6.95%

CCOC(=O)CNC(=O)C(Cc1cnc[nH]1)NC(=O)OCc1ccccc1 (stereo unspecified)
inactive: [1] -1.9% | [2] -13.6% | [3] -8.6% | [4] -14.6% | [5] -6.7% | [6] -3.7%

Cn1nc(Br)c(=O)n(C)c1=O
inactive: [1] -17.9% | [2] -11.1% | [3] -14.8% | [4] -3.15% | [5] 1.7% | [6] -10.4%

CC(=O)/C(=C/N1CCNC1=S)C(=O)Nc1ccc([N+](=O)[O-])cc1
inactive: [1] -0.1% | [2] -4.5% | [3] -28.1% | [4] -33% | [5] -12.9% | [6] 5.6%

NC(CSCc1ccccc1)P(=O)(O)O (stereo unspecified)
inactive: [1] 8.35% | [2] 0.55% | [3] 0.2% | [4] -7.45% | [5] -2.45% | [6] -1.55%

CC1CN(N)C(=O)O1 (stereo unspecified)
inactive: [1] -3.9% | [2] -18.4% | [3] -19% | [4] 2.9% | [5] 2.6% | [6] -21.9%

C/C(=N/NC(=S)N1CCCCC1)c1ccccc1O
inactive: [1] -17.4% | [2] -41.7% | [3] 1.55% | [4] 4.4% | [5] -10.6% | [6] -5.75%

CC(C)(C)NC(=O)NC(C)(C)C
inactive: [1] -15.1% | [2] -7.95% | [3] 7.3% | [4] 14.8% | [5] 20.9% | [6] 4.45%

COc1ccc(CCc2ccc(OC)c(OCc3ccccc3)c2)cc1COc1ccccc1
inactive: [1] 41.9% | [2] 0.45% | [3] 22.1% | [4] 3.85% | [5] -1.8% | [6] 5.95%

CC(C)(CN1CCCCC1)C(=O)/C=C/c1ccc(Br)cc1
inactive: [1] 66.9% | [2] 22.8% | [3] 59.6% | [4] 41.4% | [5] 47.8% | [6] 55.6%

O=C1CCC(=O)N1n1c(Cc2ccc(Cl)cc2)n[nH]c1=O
inactive: [1] 17.4% | [2] 8.5% | [3] 19.1% | [4] 4.85% | [5] 12.8% | [6] -44.6%

Cc1ccc(NC2=CC(=O)c3ccccc3C2=O)cc1
inactive: [1] 22.4% | [2] 6.45% | [3] 17.8% | [4] -26.9% | [5] 13.8% | [6] 9.45%

c1cc2c3c(c1)ccc1ccc4cccc(c4c13)O2
inactive: [1] -26.4% | [2] -2.4% | [3] -24.2% | [4] -0.7% | [5] -3.45% | [6] -47.9%

CC12O[C@H](c3ccccc3)[C@H](c3ccccc3)N1C(=O)C1(C(=O)OCc3ccccc3)CC12 (stereo partly specified)
inactive: [1] 11.3% | [2] -7.35% | [3] 6.4% | [4] 2.15% | [5] -7.05% | [6] -3.45%

CCOC(=O)Oc1ccc(C(=O)Oc2ccccc2)cc1OC
inactive: [1] 18.1% | [2] 4.1% | [3] 12.9% | [4] -48.8% | [5] 42.1% | [6] 10%

NC1=NN(c2ccccc2)C(=O)C1/C(=N\NC(=O)c1cc2ccccc2cc1O)C(=O)Nc1cccc(C(F)(F)F)c1 (stereo unspecified)
inactive: [1] 47% | [2] 15.7% | [3] -33.5% | [4] 19.9% | [5] 20.5% | [6] 31.4%

O=c1[nH]c(-c2ccc(Cl)cc2)cs1
inactive: [1] -1.25% | [2] -14.8% | [3] -7% | [4] -5.65% | [5] -19.9% | [6] -16.1%

O=S(=O)(c1cccc(C(F)(F)F)c1)N(CCCCN(S(=O)(=O)c1cccc(C(F)(F)F)c1)S(=O)(=O)c1cccc(C(F)(F)F)c1)S(=O)(=O)c1cccc(C(F)(F)F)c1
inactive: [1] -13.8% | [2] -11.6% | [3] -20.7% | [4] -20.2% | [5] -19.2% | [6] -6.6%

CCOC(=O)Nc1nc2ccccc2n1CN1CCN(c2ccccc2)CC1
inactive: [1] 8.4% | [2] 7.75% | [3] -8.7% | [4] 21.3% | [5] 45.3% | [6] 16.9%

CCCCC(N)CSSCC(N)CCCC (stereo unspecified)
inactive: [1] -20.8% | [2] -44% | [3] -23.3% | [4] -20.1% | [5] -50.6% | [6] -35.6%

Cc1cc(C)nc(NC(=O)c2cc(C(=O)O)c(C(=O)Nc3cc(C)cc(C)n3)cc2C(=O)O)c1
inactive: [1] -20.3% | [2] -3.1% | [3] -18.8% | [4] -27.6% | [5] 3.25% | [6] -23.9%

CCOC(=O)Nc1ccc(F)cc1F
inactive: [1] -62.1% | [2] -10.6% | [3] -2.75% | [4] -10.5% | [5] 8.65% | [6] 14.4%
